Screens as filed in PubChem BioAssay.
FMDV inh: High Throughput Screening for Foot and Mouth Disease Virus Antivirals; FMDV antiviral cell-based qHTS; Potency, µM (doses to about 57.9 µM), without a hit: at the top dose activity change, negative = inhibition, actives largely listed as inhibitors; 1.2% of 410,000 active; AID 1159524, 2015; calls by dose curve; tested in HEK293T cells; note: read-out not given here; potency is the fitted concentration of half-maximal effect; nearly all actives have a fitted effect of over 45% in size
HCV inh: qHTS Assay for Inhibitors of Hepatitis C Virus (HCV). 3.4% of 340,000 active. Huh7.5.1 HCVcc-Cre infection, luciferase reporter, 44 h. Potency, µM (titrated, usually from 41.8 µM), for inactives: top-dose activity change, negative = inhibition, usual class: inhibitors. AID 651820, 2012; active = well fitted inhibition curve with a large enough effect; inconclusive = small, poorly fitted or top-dose-only effect, or another doubt; inactive = no such curve, though single readings can be large or run the other way; note: potency is the fitted concentration of half-maximal effect
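HCVcc-Cre virus at an moi near 0.5 was added right after compound to cells cultured 4 h from seeding (1,000 cells/well). Luciferase activity was determined 44 h later, 15 min after substrate addition at RT.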
LASV entry inh: qHTS for Inhibitors of binding or entry into cells for Lassa Virus; 1.2% of 300,000 active; AID 540256, 2011; Potency, µM (doses to about 37.9 µM), for inactives: at the top dose activity change, negative = inhibition, actives largely listed as inhibitors; Lassa virus pseudotype entry inhibition, cell reporter; calls by dose curve; tested in HEK293 cells; note: potency is the fitted concentration of half-maximal effect; nearly all actives have a fitted effect of over 50% in size
Marburg entry inh: qHTS for inhibitors of binding or entry into cells for Marburg Virus; Potency, µM (top dose mostly 37.8 µM), for inactives: top-dose activity change, negative = inhibition, most hits filed as inhibitors; 1.8% of 300,000 active; AID 540276, 2011; Marburg virus pseudotyped entry inhibition, cell reporter; calls by dose curve; tested in HEK293 cells; note: potency is the fitted concentration of half-maximal effect
HCMV inh: qHTS Assay for inhibitors of the human cytomegalovirus (HCMV); 4.5% of 410,000 active; activity change, negative = inhibition, % at 57.5 µM; HFF cells, HCMV-luciferase reporter, 72 h; active compounds read low; AID 1259415, 2018; in the data active = activity change below about -60%; inconclusive = no clear call, values can overlap the other calls; inactive = above about -39%
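After 16 h attachment at 37C, HFF cells received test compound and HCMV-luciferase (1 PFU/cell); reporter luminescence read 72 h later, data normalized against buffer-only and known inhibitor Salinomycin.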
An asterisk follows results filed as active; ? = inconclusive; · = no result given; [ ] = remark or other dose. Compounds with a hit are over-represented: about 7.9% of the library has one in this group of screens. % is set by controls: 0 for no effect and ±100 for the full control effect.

SMILES | FMDV inh | HCV inh | LASV entry inh | Marburg entry inh | HCMV inh
Cc1ccccc1N(Cc1cc(=O)[nH]c2ccccc12)C(=O)CCl | · | · | · | · | -101*
Cc1ccccc1OCCNc1cc(N2CCN(CCO)CC2)ccc1[N+](=O)[O-] | 0% | ? | -26% | ? | -38
O=C(N/N=C/c1ccccc1)c1sccc1OCc1ccc(F)cc1 | -10% | ? | -12% | ? | -62*
Cc1cnc(-n2ncc(C(=O)NCC(C)(C)N3CCOCC3)c2C(C)C)nc1-c1ccc(F)cc1 | 3% | · | · | · | ·
COC(=O)CC1C(C)(C)C2(O)OC34CC2C(=O)[C@@]1(C)C3CC[C@]1(C)C4=CC(=O)OC1c1ccoc1 (stereo not given in full) | 24% | · | · | · | ·
CCn1c(-c2ccccc2F)nc2cc(NC(C)=O)cc(C(=O)N3CCC[C@H]3C(=O)OC)c21 | 15% | · | · | · | ·
O=C(NCc1ccc2c(c1)OCO2)[C@@H]1[C@@H](CO)[C@@H]2Cn3c(cccc3=O)[C@H]1N2Cc1cccnc1 | · | · | · | · | 19
C/C(N)=C(/C#N)C(=O)CSc1nc2cc(Cl)ccc2s1 | -27% | 8.9µM* | 68%[14.3 µM] | 2% | -20
CCCC[C@]12Cc3c(ccc4ccccc34)[C@H](O1)C1=C(O2)C(=O)c2ccccc2C1=O | · | · | · | 22%[14.2 µM] | ·
O=C(Nc1ccc(C(F)(F)F)cc1)c1ccccc1 | 52% | -2% | · | · | -6
COc1ccc(NC(=O)Cn2nnc(-c3ccccc3NC(=O)c3ccco3)n2)cc1 | -43% | ? | ? | 11µM* | -23
COc1ccc(OC)c(-c2cc(C3CCN(c4cc(Cl)nc(N)n4)CC3)[nH]n2)c1 | 18µM* | ? | ? | ? | -89*
CCCc1nc2ccccc2c(=O)n1-c1ccccc1OC | -16% | 8% | ? | ? | -40
Cn1ncc(Cl)c1C(=O)N1CCN(S(=O)(=O)c2cccs2)CC1 | -12% | 25% | 10% | -3% | 39
CCN(CC)S(=O)(=O)c1cc(NC(=O)CNc2cccc(S(=O)(=O)N3CCOCC3)c2)ccc1C | -27% | 5.6µM* | ? | ? | -85*
COc1ccc(Br)cc1-c1nc(CCl)cs1 | -4% | 10µM* | · | · | ?
COc1cc(NC(=O)C2CCN(S(=O)(=O)c3ccc4c(c3)CCCC(=O)N4)CC2)cc(OC)c1 | -10% | · | -12%[46.1 µM] | · | -10
Oc1ccc(CNc2ccc(F)cc2)c2cccnc12 | -28% | ? | ? | ? | -14
O=C(Nc1ccccc1N1CCCC1)c1cccc(-c2cc3ccccc3oc2=O)c1 | -9% | ? | -2% | -13% | 41
CN(C)c1ccc(-c2[nH][nH]c(=O)c2NC(=O)c2ccccn2)cc1 | 1% | · | · | · | -61*
CCS(=O)c1ccccc1C(=O)OCC(=O)Nc1cccc(S(=O)(=O)N2CCCCC2)c1 (stereo not given) | ? | 10µM* | · | · | -8
COc1ccc(C(=O)c2c(C)oc3ccc(O)cc23)cc1 | -27% | -15% | · | · | ?
O=C(Cc1cccc2ccccc12)NCCOc1ccccc1F | -2% | 0% | 3% | 1% | -63*
Cc1cc(NS(=O)(=O)c2ccc(NC(=O)Cc3ccc([N+](=O)[O-])cc3)cc2)nc(C)n1 | 29% | -24% | 7% | -2% | 14
Cc1ccccc1Cn1c(C)c(CNCc2ccccc2)c(C(=O)O)c1C | -3% | · | -3%[46.1 µM] | 3%[46.1 µM] | 8
C[C@](N)(Cc1ccc(O)cc1)C(=O)O | · | · | 1% | ? | ·
CN(C)c1cccc2c1c(NC(=O)Nc1ccc(F)cc1F)nn2C | -6% | ? | · | · | -63*
Cc1cc(OCCCCCN2CCCC2)ccc1Cl | -13% | 10µM* | · | · | -15
O=C(c1ccco1)N1CCN(C(=O)c2ccc(COc3ccc(Cl)cc3Cl)o2)CC1 | ? | ? | 13µM* | ? | 38
COc1ccc(-c2cc(NC=O)c3ncc(-c4ccc(OC)c(OC)c4)n3c2)cn1 | · | · | · | · | -12
